# FLuc counter: firefly luciferase modulation, counter-screen for miR-21 project; purified FLuc, Km substrates, luminescence inhibition; Potency, µM (highest dose often 57.5 µM), inactives show top-dose activity change, negative = inhibition, hits mostly inhibitors; 360,000 tested, 6.9% active; AID 588342;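 further: plate controls were vehicle for no effect and reference inhibitor for full effect; nearly all actives have a fitted effect of over 55% in size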
# Target sequence (P08659 whole entry, looked up): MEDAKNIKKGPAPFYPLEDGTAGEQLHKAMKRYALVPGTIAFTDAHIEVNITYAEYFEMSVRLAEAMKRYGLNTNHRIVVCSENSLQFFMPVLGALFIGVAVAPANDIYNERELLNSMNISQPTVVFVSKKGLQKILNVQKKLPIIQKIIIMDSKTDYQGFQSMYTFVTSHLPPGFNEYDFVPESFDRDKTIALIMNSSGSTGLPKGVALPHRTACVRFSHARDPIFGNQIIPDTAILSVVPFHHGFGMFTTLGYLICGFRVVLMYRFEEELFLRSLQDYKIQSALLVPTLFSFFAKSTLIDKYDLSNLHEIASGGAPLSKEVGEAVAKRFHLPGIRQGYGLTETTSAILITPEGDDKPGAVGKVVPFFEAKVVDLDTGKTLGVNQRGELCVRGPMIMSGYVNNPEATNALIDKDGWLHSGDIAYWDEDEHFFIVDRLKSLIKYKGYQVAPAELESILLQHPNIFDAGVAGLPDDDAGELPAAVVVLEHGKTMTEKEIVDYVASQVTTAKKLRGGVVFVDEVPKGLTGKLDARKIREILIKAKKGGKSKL
#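 Purified P. pyralis luciferase, 10 nM final, with Km-level 10 uM D-luciferin and 10 uM ATP in 50 mM Tris acetate pH 7.5, 10 mM Mg acetate, 0.01% Tween-20, 0.05% BSA; 6-point qHTS titration about 60 µM downward; luminescence read.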
# SMN2 splice enh: SMN2 splice variant enhancement. HEK293 SMN2-luciferase splicing reporter, luminescence, 30-36 h. 210,000 tested, 2.8% active. Potency, µM (titrated, usually from 46.1 µM), inactives show at the highest dose activity change, positive = activation, usual class: activators; further: % of control where 0% means no effect; nearly all actives have a fitted effect of over 55% in size
#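 HEK293 cells carry an SMN2 […]–luciferase reporter in which exon 7 inclusion puts luciferase in frame. Cells were plated 10-12 h before compound addition, then incubated 30-36 h at 37C. ONE-Glo luminescence was read; sodium butyrate at 4.5 mM final served as control.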
# ELG1 genotox: inducers of genotoxicity in HEK293T ELG1-luciferase cells; AID 504466; Potency, µM (top dose mostly 46 µM), for inactives: top-dose activity change, positive = activation, actives largely listed as activators; 330,000 tested, 1.3% active; HEK293T ELG1-luciferase reporter, luminescence, 16 h; further: % of control where 0% means no effect; nearly all actives have a fitted effect of over 60% in size
#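 Step 1: seed 2,000 HEK293T ELG1-luciferase cells per well. Step 2: add compound or DMSO, incubate 16 hr at 37 °C. Step 3: ONE-Glo, 30 min at room temperature, read luminescence.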
# KinaseGlo FLuc: blocks Kinase-Glo luciferase, a counter-screen artifact. Q27757. Kinase-Glo luciferase, ATP luminescence, 8 min. Potency, µM (doses to about 38.3 µM), for the others: at the highest dose activity change, negative = inhibition, usual class: inhibitors. 200,000 tested, 0.28% active; further: on the % scale 0 is the no-effect control and ±100 the full control effect; nearly all actives have a fitted effect of over 60% in size
#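 Luminescence was the read-out, taken after 8-minute incubation at ambient temperature. Luciferase turned over luciferin with 10 uM ATP in imidazole pH 7.2 buffer containing KCl, MgCl2, Tween 20 and BSA.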
# Rab9 prom act: Rab9 promoter activation | Huh7 Rab9 promoter-luciferase reporter, luminescence, 24 h | Potency, µM (top dose mostly 9.22 µM), for the others: at the top dose activation, negative = inhibition, usual class: activators | 320,000 tested, 2.8% active | AID 485297; further: % of control where 0% means no effect; nearly all actives have a fitted effect of over 60% in size
#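 Luciferase signal after 10 min detection reagent at ambient indicates Rab9 promoter upregulation; stably transfected Huh7 cells were treated 24 h with compound in DMSO at 37 °C, 5% CO2.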
# NPC1 promoter act: NPC1 promoter activation | Potency, µM (titrated, usually from 9.22 µM), inactives show at the top dose activation, actives largely listed as activators | 320,000 tested, 2.4% active | Huh7 NPC1 promoter luciferase reporter, 24 h; further: % of control where 0% means no effect; nearly all actives have a fitted effect of over 60% in size
#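 In 1536-well qHTS, Huh7 cells harboring an NPC1 promoter–luciferase construct received compound for 24 h; activation was quantified by luminescence following luciferase reagent addition.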
# Numbers without * were called inactive; ? = inconclusive; / = not tested or not shown; [ ] = another dose, or the depositor's remark. A selection: hits, their analogues and other compounds. The true share with any hit is near 7.4%. The call rests on the fitted dose curve; in most records, active means well fitted curve in the direction sought with a large enough effect; inconclusive means small, poorly fitted or top-dose-only effect, or another doubt; inactive means no such curve, though single readings can be large; an effect the other way counts as inactive or inconclusive. Potency means the concentration at half of the fitted maximal effect.
SMILES,FLuc counter,SMN2 splice enh,ELG1 genotox,KinaseGlo FLuc,Rab9 prom act,NPC1 promoter act
CC(C)C(C(=O)NC1=NCCS1)c1ccc(Cl)cc1 (stereo not given),-2%,-20%,-11%,3%,-10%,-14%
O=C(COC(=O)c1n[nH]c2ccccc12)c1ccc(F)c(F)c1,9.5µM*,/,2%,/,5%,6%
Cc1nn(-c2ccccc2)c(Cl)c1/C=C/C(=O)c1ccccc1,3.8µM*,-18%,18µM*,-4%,0%,-1%
COc1ccccc1/C=N/NC(=O)c1ccc(Br)cc1,13µM*,7%,-5%,0%,1%,-3%
CCN(c1ccccc1)S(=O)(=O)c1ccc(NC(=O)c2cc(=O)c3ccc(C)c(C)c3o2)cc1,-4%,-3%,/,/,/,/
Cc1ccc2nc(-c3ccc4c(c3)OCCO4)cc(C(=O)O)c2c1,2.4µM*,?,?,6%,13%,25%
CCc1nn(CC(=O)NCCc2ccc(OC)cc2OC)c(=O)c2cc3sccc3n12,-12%,-7%,/,/,/,/
O=C(O)c1ccc(/C=C2\SC(=S)N(Nc3ccccc3)C2=O)cc1,?,/,9%,/,1%,-3%
O=C(c1cn(-c2ccccc2)nc1-c1cccs1)N(CCO)Cc1ccccc1,?,?,-9%,-3%,-6%,-1%
CC(C)CNS(=O)(=O)c1cc(C(=O)OCC(=O)c2ccc3c(c2)OCCO3)c(Cl)cc1Cl,12µM*,-8%,4%,2%,-14%,-1%
Nc1nnc(-c2ccc(F)cc2)s1,?,6%,4%,-2%,5%,-2%
O=C(N/N=C/c1cccs1)c1cc(-c2cccc3ccccc23)n[nH]1,19µM*,?,15%,4%,26%,1%
N#C/C(=C\c1ccc(N2CCOCC2)cc1)c1ccccc1,?,3.2µM*,4.1µM*,-1%,1µM*,2.8µM*
Oc1cccc(Nc2nc(O)c(/C=C3\C=Nc4ccccc43)s2)c1,21µM*,/,?,/,7%,3%
COCCSc1nnc(NC(=O)C(C)(C)C)s1,15µM*,/,17%,-1%,?,?
CN(C)C(=O)CSc1nnc2sc3ccccc3n12,-19%,17%,6%,0%,6%,2%
COC(=O)CSc1nc2ccc(NC(C)=O)cc2s1,?,15%,2%,0%,-5%,-4%
COc1ccccc1CCn1c(=O)c(-c2ccccc2)nc2cncnc21,/,-13%,/,-6%,/,/
Cc1oc(-c2ccccc2)nc1CNC(=O)Nc1ccccc1,-3%,/,/,/,/,/
Cc1ccc(OCC(=O)c2ccc3c(c2)CCCC3)cc1C,9.5µM*,22%,?,0%,1.1µM*,0.56µM*
CC(C)n1c(SCC(=O)c2ccc(F)cc2)nc2c(sc3ccccc32)c1=O,-1%,/,/,/,/,/
CCOC(=O)C1CCCN(C(=O)CCc2nnc(-c3ccc(C(C)=O)s3)o2)C1 (stereo not given),11µM*,/,18µM*,/,0.79µM*,2.5µM*
O=C(N/N=C/c1ccco1)c1cc(C2CC2)nc2ccccc12,-2%,-5%,0%,2%,0%,-2%
CC(C)(C)c1ccc(S(=O)(=O)/C=C/C#N)cc1,/,-87%,/,-3%,-43%[46.1 µM],-38%[46.1 µM]
Cc1ccc(N(CC(=O)NCCc2ccccc2C)S(=O)(=O)N(C)C)cc1,-7%,0%,/,/,/,/
SMILES,FLuc counter,SMN2 splice enh,ELG1 genotox,KinaseGlo FLuc,Rab9 prom act,NPC1 promoter act
O=C(/C=C/c1ccccc1)Nc1ccc(N2CCCCC2)cc1,?,?,?,-3%,4µM*,?
Cc1cccc(-n2ncc3c(N4CC(C)CC(C)C4)ncnc32)c1 (stereo not given),5.4µM*,?,2.6µM*,0%,1.6µM*,2.2µM*
CCCCC#Cc1nc(NC)c2ncn([C@@H]3O[C@@H](CO)[C@H](O)[C@H]3O)c2n1,/,/,/,-2%,/,/
CCc1nn(CC(=O)NCCc2ccc(Cl)cc2)c(=O)c2cc3c(OC)cccc3n12,-5%,-2%,/,/,/,/
O=C(O)c1ccc(N2Cc3ccccc3C2)cc1O,24µM*,-6%,3%,?,27%,21%
CCONc1ncnc2nonc12,0%,3%,-3%,-1%,-4%,1%
C[C@@H]1C[C@@H]([C@@H](C)CC2CC(=O)NC(=O)C2)C(=O)[C@@H](C)C1,/,/,/,2%[39.9 µM],/,/
CCOC(=O)N/N=C/c1c(C)nn(-c2ccccc2Cl)c1Cl,9.5µM*,13µM*,?,1%,?,?
CC(=O)Nc1cccc(N/C=C(\C=O)c2nc3ccccc3o2)c1,19µM*,?,11%,-3%,19%,15%
O=C(O)c1ccc(N2C(=O)CC(N3CCN(c4ccc(Cl)cc4)CC3)C2=O)cc1 (stereo not given),1%,/,-4%,/,0%,0%
CC(=O)N(C)c1nc(-c2ccc(Cl)cc2)cs1,?,-7%,4%,-6%,3.5µM*,?
Cc1ccc(/C=C2/Sc3ccccc3N(CC(=O)NCC3CCCO3)C2=O)cc1 (stereo not given),?,/,-9%,/,-1%,-1%
O=c1c2sc(-c3ccccc3)cc2nc2n1CCCCC2,2.1µM*,/,?,/,0.56µM*,1.4µM*
Cc1cccc(-n2ncc3c(N4CCCC4)ncnc32)c1,0.95µM*,1.6µM*,?,-7%,0.63µM*,0.5µM*
[O-]/[N+](=N\O)c1ccccc1,/,-16%,/,/,/,/
COc1ccc(/C=C2\CCn3c2nc2ccccc2c3=O)cc1OC,8.5µM*,/,?,/,2.5µM*,3.5µM*
CCOc1ccccc1NC(=O)C(=O)Nc1ccc2nc3n(c(=O)c2c1)CCCCC3,-7%,-3%,/,/,/,/
O=C(O)c1ccc(N2C(=O)CC(N3C(=O)/C(=C/c4ccc(Cl)cc4)SC3=S)C2=O)cc1 (stereo not given),17µM*,/,-2%,/,1%,-1%
Cn1c(=N)n(CC(=O)c2cccs2)c2ccccc21,11µM*,?,?,-4%,24%,20%
CCc1cccc(C)c1NC(=O)CN1C(=O)c2ccccc2Sc2ncccc21,-3%,/,/,/,/,/
CCOC(=O)c1c(NC(=O)C(C)Sc2cn(CCNC(=O)c3ccc(OC)cc3)c3ccccc23)sc2c1CCC2 (stereo not given),0%,-10%,/,/,/,/
O=[N+]([O-])c1cccc(S(=O)(=O)Nc2ccc(-c3ccc(N4CCCC4)nn3)cc2)c1,30µM*,/,14%,/,-3%,5%
Cc1cc(C)cc(NC(=O)C2CCCN(S(=O)(=O)c3cccc4nsnc34)C2)c1 (stereo not given),-2%,3%,/,/,/,/
COc1ccc(NC(=O)Cn2ncc3c4ccccc4n(Cc4ccccc4)c3c2=O)cc1OC,2%,11%,/,/,/,/
O=C(NNc1nc(-c2ccccc2)cs1)c1ccccc1,?,-2%,-1%,1%,4%,8%

# Bioassay records as filed in PubChem.
